{"source": "PubChem BioAssay AID624173", "about": "(National Center for Advancing Translational Sciences (NCATS), 2012)", "note": "In all, about 410,000 compounds went through this assay and about 490 (0.12%) were called active. Another 1% or so got no clear call; they are omitted. This is one part of a sample in which actives are shown more often than they occur. A number with no mark means an inactive call. The call rests on the fitted dose curve; in most records, active means well fitted inhibition curve with a large enough effect; inconclusive means small, poorly fitted or top-dose-only effect; inactive means flat fitted curve, though single readings scatter. On the % scale 0 is the no-effect control and ±100 the full control effect; potency means the concentration at half of the fitted maximal effect.", "data": [{"target": "pyruvate kinase (Trypanosoma brucei) (UniProt Q57TT1)", "test": "qHTS of Trypanosoma Brucei Inhibitors; further: nearly all actives have a fitted effect of over 50% in size", "details": "TbPYK enzyme, Kinase-Glo Plus ATP luminescence, 45 min; series mostly up to 76.8 µM; activity, negative = inhibition: at the top concentration", "excerpt": "Members of the Trypanosomatidae family of parasitic protozoans cause a spectrum of diseases throughout the tropical and subtropical world. Sleeping sickness, caused by two subspecies of Trypanosoma brucei, is endemic to areas of sub-Saharan Africa, while Chagas' disease, a manifestation of Trypanosoma cruzi infection, is prevalent throughout Central and South America. In addition, many species of Leishmania are responsible for a range of cutaneous and visceral diseases, causing ulcers, destructive lesions and kalaazar, a lethal infection of the viscera. These diseases cause severe public health and economic burdens on populations that are often already caught in a tragic cycle of poverty, poor nutrition and disease. Collectively, parasites of the trypanosomatid family infect 30 million people worldwide (~500 million live in endemic areas), and account for ~130K deaths annually. Existing treatments have developed little in the past 50 years, and suffer from toxicity, poor efficacy and resistance; the goal of this project is to develop lead drugs that will be suitable for entry into pre-clinical trials.\nGlycolysis in axenically cultured T. cruzi, representing the intracellular pathogenic stage, is also essential for these parasites. {Engel, 1987} This project aims to discover and optimize selective inhibitors of the glycolytic enzyme pyruvate kinase (PYK) from Trypanosoma brucei, the parasite that causes sleeping sickness. […] Trypanosomatid PYKs show significant differences from their human counterparts including only 47-50% sequence identity and different allosteric and activation properties.{Callens, 1992} To this end, a qHTS was done against the MLSMR to discover inhibitors.\nNIH Molecular Libraries Probe Production Network [MLPCN]\nNIH Chemical Genomics Center [NCGC]\nPI Name: Malcolm Walkinshaw, University of Edinburgh\n2 uL of TbPYK/substrate buffer (columns 1-3, 5-48) are dispensed into Greiner white solid bottom 1536-well assay plates; column 4 receives only TEA buffer as 0x TbPYK controls. Compounds are then transferred via Kalypsys pin tool equipped with 1536-pin array (10 nL slotted pins, V&P Scientific, San Diego, CA). Following addition of compound, 2 uL of ADP (130 uM final concentration, all columns) is added to initiate the reaction. The plates are then incubated at room temperature for 45 minutes. Kinase-Glo Plus reagent is added (3 uL) and plates incubated for 10 minutes, before being transferred to a ViewLux high-throughput CCD imager (PerkinElmer) wherein single end-point measurements of luminescence are acquired using a clear filter. All reagents are diluted in an assay buffer consisting of 50 mM TEA (pH 7.2), 100 mM KCl, 10 mM MgCl2, 0.05% BSA and 0.01% Tween-20.\nAll screening operations will be performed on a fully integrated robotic system (Kalypsys, San Diego, CA) containing one RX-130 and two RX-90 anthropomorphic robotic arms (Staeubli, Duncan, SC). Library plates will be screened starting from the lowest and proceeding to the highest concentration. Vehicle-only plates, with DMSO being pin-transferred to columns 5-48, will be inserted uniformly at the beginning and the end of each library in order to monitor and record any shifts in the background, which can be affected by reagent dispensers or loss in enzyme activity over time. Screening data will be corrected, normalized, and concentration-effect relationships will be derived by using publicly-available curve fitting algorithms developed in-house (http://ncgc.nih.gov/pub/openhts).", "values": [{"compound": "COc1ccc(-c2oc3cc(OC)ccc3c2C(=O)c2ccc(C#N)cc2)cc1", "activity, negative = inhibition": "2%"}, {"compound": "O=C1C=CC(=O)N1c1ccc(N2CCCCC2)cc1", "Potency": "10 µM (active)"}, {"compound": "O=C(c1cc(C(F)(F)F)cc(C(F)(F)F)c1)N1CCC2(CCCN(c3ccccn3)C2)CC1", "activity, negative = inhibition": "4.85%"}, {"compound": "Cc1ccc(S(=O)(=O)NC(=O)NN2C[C@H]3CCC[C@@H]3C2)cc1", "activity, negative = inhibition": "1.84% [at 33.2 µM]"}, {"compound": "CN1CCC2(CC1)CCN(S(=O)(=O)c1ccccc1)CC2", "activity, negative = inhibition": "2.49%"}, {"compound": "CNC(=O)NC(=O)CSc1nnc(-c2ccc(F)cc2)n1CC1CCCO1", "note": "(stereo unspecified)", "activity, negative = inhibition": "0.187%"}, {"compound": "Cn1c(=O)c(-c2ccccc2)nc2cnc(N3CCNCC3)nc21", "activity, negative = inhibition": "0%"}, {"compound": "Clc1ccc(-c2nc3sccn3c2C=NOCc2ccc(Cl)c(Cl)c2)cc1", "activity, negative = inhibition": "2.15%"}, {"compound": "Cn1cccc1C(=O)N1CCC[C@@]2(CCN(Cc3nccs3)C2)C1", "activity, negative = inhibition": "-6.25%"}, {"compound": "CCCc1c2oc(C(=O)O)cc(=O)c2cc2c(=O)cc(C(=O)O)n(CC)c12", "activity, negative = inhibition": "-3.87%"}, {"compound": "CCC(CCC(C)C1CCC2C3CC=C4CC(O)CC[C@@]4(C)C3CC[C@@]12C)C(C)C", "note": "(stereo partly specified)", "activity, negative = inhibition": "0%"}, {"compound": "c1ccc(Cc2c(-c3ccco3)nc3c4ccccc4ccn23)cc1", "activity, negative = inhibition": "-13.3%"}, {"compound": "O=C(c1csnn1)N1CCC2(CCN(Cc3nccs3)CC2)CC1", "activity, negative = inhibition": "0.484%"}, {"compound": "CC[N+]1(CCOC(=O)C(O)(c2ccccc2)c2ccccc2)CCCCC1", "activity, negative = inhibition": "4.87%"}, {"compound": "CCOc1ccc(NC(=O)CC2C(=O)N(c3cccc(OC)c3)C(=O)N2C2CCCCC2)cc1", "note": "(stereo unspecified)", "activity, negative = inhibition": "3.35%"}, {"compound": "C=CCn1c(C)cc(C2=NNC(=NCC)SC2)c1C", "Potency": "17.8 µM (active)"}, {"compound": "C[C@@H]1C[C@H]2[C@@H]3C[C@H](F)C4=CC(=O)C=C[C@@]4(C)[C@]3(F)[C@H](O)C[C@]2(C)[C@@]1(O)C(=O)CO", "activity, negative = inhibition": "8.35% [at 33.2 µM]"}, {"compound": "CO/N=C(\\C(=O)N[C@@H]1C(=O)N2C(C(=O)O)=C(Cn3nnc(C)n3)CS[C@H]12)c1csc(N)n1", "activity, negative = inhibition": "-4.72%"}, {"compound": "CCOC(=O)Cc1cccc(-c2cc(CCCCCCc3ccc(O[C@H]4O[C@H](COC(C)=O)[C@@H](OC(C)=O)[C@H](OC(C)=O)[C@@H]4OC(C)=O)c(-c4cccc(CC(=O)OCC)c4)c3)ccc2O[C@H]2O[C@H](COC(C)=O)[C@@H](OC(C)=O)[C@H](OC(C)=O)[C@@H]2OC(C)=O)c1", "activity, negative = inhibition": "0.402%"}, {"compound": "COc1ccc(NC(=O)N2CC3(CCN(C(=O)c4cccn4C)CC3)C2)cc1", "activity, negative = inhibition": "5.66%"}, {"compound": "O=C(/C=C/c1cccc(F)c1)NC1CC1", "activity, negative = inhibition": "-11.3%"}, {"compound": "COc1ccc(-c2cn(-c3ccc(C)cc3)c(=O)n2CC(=O)Nc2ccc(OC)c(OC)c2)cc1", "activity, negative = inhibition": "8.82%"}, {"compound": "CCC[C@H]1C(=O)N2C(N(C)C)=Nc3ccc(C)cc3N2C1=O", "activity, negative = inhibition": "0.389% [at 33.2 µM]"}, {"compound": "O=C(Nc1cccc(F)c1)N1CCC2(CC1)CCN(S(=O)(=O)c1ccccc1)CC2", "activity, negative = inhibition": "-4.6%"}, {"compound": "Cc1ccc(NC(=O)Cn2c(=O)n(-c3ccccc3)c(=O)c3c4c(sc32)CCCC4)cc1", "activity, negative = inhibition": "8.83%"}, {"compound": "O=C(Nc1cccc(F)c1)N1CC2(CCN(C(=O)c3csnn3)CC2)C1", "activity, negative = inhibition": "0.268%"}, {"compound": "COc1cc(C[C@H](C)N)c(OC)cc1Br", "activity, negative = inhibition": "-1.96% [at 157 µM]"}, {"compound": "CCCC[C@H]1C(=O)N(c2ccccc2)N(c2ccc(O)cc2)C1=O", "activity, negative = inhibition": "-5.82% [at 33.2 µM]"}, {"compound": "COc1cccc(Cn2c(=O)c(C)nc3cnc(Oc4ccccc4)nc32)c1", "activity, negative = inhibition": "-10.8%"}, {"compound": "COc1cc2c(cc1OC)[C@@H](Cc1cc(OC)c(OC)c(OC)c1)[N+](C)(CCCOC(=O)CC/C=C/CCC(=O)OCCC[N+]1(C)CCc3cc(OC)c(OC)cc3[C@H]1Cc1cc(OC)c(OC)c(OC)c1)CC2", "note": "(stereo partly specified)", "activity, negative = inhibition": "2.34%"}, {"compound": "O=C(c1ccco1)N1CCC2(CC1)CN(c1ncccn1)C2", "activity, negative = inhibition": "6.02%"}, {"compound": "NNc1nnc(NN)c2ccccc12", "activity, negative = inhibition": "-2.4%"}, {"compound": "C[C@H]1C[C@H]2[C@@H]3CCC4=CC(=O)C=C[C@]4(C)[C@@H]3C(=O)C[C@]2(C)[C@@]1(O)C(=O)CO", "activity, negative = inhibition": "-4.12%"}, {"compound": "COc1ccc(Oc2ncc3nc(-c4ccc(F)cc4)c(=O)n(C)c3n2)cc1", "activity, negative = inhibition": "-8.28%"}, {"compound": "CO[C@]12CC[C@@]3(C[C@@H]1[C@](C)(O)C(C)(C)C)[C@@H]1Cc4ccc(O)c5c4[C@@]3(CCN1CC1CC1)[C@H]2O5", "activity, negative = inhibition": "3.11% [at 157 µM]"}, {"compound": "Cc1nnc(C(=O)NC(C)(C)c2nc(C(=O)NCc3ccc(F)cc3)c(O)c(=O)n2C)o1", "activity, negative = inhibition": "-4.15%"}, {"compound": "CC(C)=CCN1CC[C@@]2(C)c3cc(O)ccc3C[C@H]1[C@@H]2C", "activity, negative = inhibition": "-3.79% [at 157 µM]"}, {"compound": "O=c1c(-c2ccc(F)cc2)nc2cnc(N3CCOCC3)nc2n1-c1ccccc1", "activity, negative = inhibition": "-2.78%"}, {"compound": "COc1ccc(C(=O)N2CCC3(CC2)CCN(c2ccccn2)CC3)cc1", "activity, negative = inhibition": "6.06%"}, {"compound": "CC1(C)OC2CO[C@]3(COS(N)(=O)=O)OC(C)(C)OC3C2O1", "note": "(stereo partly specified)", "activity, negative = inhibition": "-0.562%"}, {"compound": "CC1(C)[C@H](O[C@H]2O[C@H](C(=O)O)[C@@H](O)[C@H](O)[C@H]2O[C@@H]2O[C@H](C(=O)O)[C@@H](O)[C@H](O)[C@H]2O)CC[C@@]2(C)[C@H]1CC[C@]1(C)[C@H]2C(=O)C=C2[C@H]3C[C@@](C)(C(=O)O)CC[C@]3(C)CC[C@]21C", "activity, negative = inhibition": "-2.85%"}, {"compound": "Nc1ccccc1SC(C[N+](=O)[O-])c1ccccc1", "note": "(stereo unspecified)", "Potency": "12.6 µM (active)"}, {"compound": "C=C1C(=CC=C2CCC[C@@]3(C)[C@@H]2CC[C@H]3[C@H](C)CCCC(C)C)C[C@@H](O)C[C@@H]1O", "activity, negative = inhibition": "-17.6%"}, {"compound": "COc1ccc(Cn2ccn(CC(=O)Nc3cc(C)ccc3C)c(=O)c2=O)cc1", "activity, negative = inhibition": "2.7%"}, {"compound": "CCCCC1C(=O)NC(=O)N(C2CCCCC2)C1=O", "note": "(stereo unspecified)", "activity, negative = inhibition": "-8.38%"}, {"compound": "O=C1c2c(O)cccc2[C@@H]([C@@H]2O[C@H](CO)[C@@H](O)[C@H](O)[C@H]2O)c2cc(CO)cc(O)c21", "activity, negative = inhibition": "-15.8%"}]}]}
